In PMC7819943, “Rice protein-binding microarrays: a tool to detect cis-acting elements near promoter regions in rice”:
In all, about 39,000 sequences were measured (“fluorescence intensity (a.u.)”: median about 4,300, highest 2% from about 39,000 on). This is one part of a sample in which the highest values are shown more often than they occur.

These sequences were tested against T1, OsSMF1 (Oryza sativa, UniProt Q6ZLB0 1-436) (assay: protein-binding microarray (RPBM); PBS, 2% BSA, 51.3 ng/ul salmon testes DNA, 50 uM zinc acetate, 200 nM TF, 25 C, 1 h; high values mean tight binding). Details: protein: recombinant; tags: N-terminal polyhistidine and DsRed monomer fusion (pET32a); chain copies: 2; label: CyDye5-dUTP incorporated in the synthesized complementary strand; 3' TTTTT single-stranded linker to array surface; dsDNA, one strand shown.
T1 sequence: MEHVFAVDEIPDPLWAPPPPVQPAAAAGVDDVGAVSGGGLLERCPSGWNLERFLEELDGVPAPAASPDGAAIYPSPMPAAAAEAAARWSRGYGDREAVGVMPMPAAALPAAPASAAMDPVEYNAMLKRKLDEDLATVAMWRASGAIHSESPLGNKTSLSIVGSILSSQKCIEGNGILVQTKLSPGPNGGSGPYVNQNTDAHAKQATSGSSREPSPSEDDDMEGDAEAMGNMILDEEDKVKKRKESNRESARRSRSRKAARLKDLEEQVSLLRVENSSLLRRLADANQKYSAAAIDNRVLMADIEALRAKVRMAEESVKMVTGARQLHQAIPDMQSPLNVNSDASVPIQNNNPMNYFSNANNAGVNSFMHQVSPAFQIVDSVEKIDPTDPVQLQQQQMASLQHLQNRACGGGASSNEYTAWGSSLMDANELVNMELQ
Procedure, shortened: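 The binding signal is fluorescence intensity per array feature (arbitrary units). Readings came from an Axon 4000B scanner after a washed, 2% BSA-blocked, double-stranded custom Agilent array had been incubated for 1 h at 25 °C with 200 nM protein and 50 µM zinc acetate. The protein was a Ni–NTA-purified transcription factor fused N-terminally to polyhistidine and DsRed, expressed in E. coli BL21-CodonPlus.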
In the case of “TTTTCGGATCAAATTGCCACGTAAGCGCCACGTCAGATGACGGAGTCACCTAGTGCAG”, the binding signal is reported as 16000 fluorescence intensity (a.u.). “GGAAGGCGACGCGTTACTGTGCACGATGCGGACCTCGAAACGGAGTCACCTAGTGCAG” was tested, and the binding signal was 60400 fluorescence intensity (a.u.). For “TATATATGCACCGAGACACATATGAATCATCACACGTCTTCGGAGTCACCTAGTGCAG”, the binding signal was 3550 fluorescence intensity (a.u.). For “CGCCTTCGTCCCATCTCGACCGTCCACGTGTGGCCCATCCCGGAGTCACCTAGTGCAG”, the binding signal was 8200 fluorescence intensity (a.u.). For “AAATTTGTACCATCTTGTTGTCCATCATTCTTGACAAGAGCGGAGTCACCTAGTGCAG”, the binding signal was 3280 fluorescence intensity (a.u.). For “GGACACACACCCACACGCGCATCCATCCATCCATCCATCCCGGAGTCACCTAGTGCAG”, the binding signal was 3220 fluorescence intensity (a.u.). With “ATAATGCTGACTGAACTGCCATGTGTACGCCACGTAGACCCGGAGTCACCTAGTGCAG” the binding signal was 27600 fluorescence intensity (a.u.). “CCCACATCGCTCCGCGTCATTAGATTTAGCACTTTATCTTCGGAGTCACCTAGTGCAG” was tested, and the binding signal was 5240 fluorescence intensity (a.u.). “TGTCCCCGCGCATCCGCGGACGTGGCTGGGCAACTGCTCGCGGAGTCACCTAGTGCAG” was tested, and the binding signal was 8030 fluorescence intensity (a.u.). In the case of “GAACGACCCGAACTTATGACTCATTTATGGTTTGTTTCTCCGGAGTCACCTAGTGCAG”, the binding signal is reported as 8680 fluorescence intensity (a.u.). In the case of “CAAAAGGGAATGCTTTAGGCAGATCATGGAGATAAAGACTCGGAGTCACCTAGTGCAG”, the binding signal is reported as 39000 fluorescence intensity (a.u.). “GTGTCTGCCTCCGCGTCCGCTTCGTCACGGCGGTGTCGGTCGGAGTCACCTAGTGCAG” was tested, and the binding signal was 5900 fluorescence intensity (a.u.). In the case of “TGACCTAGCTAGCTACCTTTTCCCTCTTCCATCACATATACGGAGTCACCTAGTGCAG”, the binding signal is reported as 3800 fluorescence intensity (a.u.). In the case of “GATGGGCTTGTGCTGACATCATCTATACGTGCTTTGCTCCCGGAGTCACCTAGTGCAG”, the binding signal is reported as 14500 fluorescence intensity (a.u.). With “TCCACCGTCTGCTACTGCTAGCGTGCTACTGTCTCGCTGACGGAGTCACCTAGTGCAG” the binding signal was 3350 fluorescence intensity (a.u.). “ATTGATCACTCGGACGTCACCAAACGATCGATAAACTCGTCGGAGTCACCTAGTGCAG” was tested, and the binding signal was 5630 fluorescence intensity (a.u.). “TGTTTGTAAAGTAGAGCGTGCATGTGTGCGTTCTTAAGGTCGGAGTCACCTAGTGCAG” was tested, and the binding signal was 3590 fluorescence intensity (a.u.). With “AGTGAAGTCACAAGGAAGTGACGAGGATGAGGACGAGGAGCGGAGTCACCTAGTGCAG” the binding signal was 28700 fluorescence intensity (a.u.). For “CATATATGCCCATCACCCCAATAAGAGTTCCGAATTAGATCGGAGTCACCTAGTGCAG”, the binding signal was 3560 fluorescence intensity (a.u.). With “GAATAGAACATGTACAGTGACACATCTGCATTGGAAGCGTCGGAGTCACCTAGTGCAG” the binding signal was 7380 fluorescence intensity (a.u.). In the case of “ACCAAACATTACCTAATGCAATCGAACTATCGAAGACATGCGGAGTCACCTAGTGCAG”, the binding signal is reported as 3700 fluorescence intensity (a.u.). For “GCGCCGCCAGCCGCTACAGGTCAGCGGCAACAGCAGGTTCCGGAGTCACCTAGTGCAG”, the binding signal was 29200 fluorescence intensity (a.u.). In the case of “GGAAAGTGGACAATTAAATCAAGCGATGATGTGGATGTGGCGGAGTCACCTAGTGCAG”, the binding signal is reported as 5830 fluorescence intensity (a.u.). For “CAATCCCCTAGCCTCGCCACCCGCCACGTGTCGTCCCGCGCGGAGTCACCTAGTGCAG”, the binding signal was 13500 fluorescence intensity (a.u.). In the case of “TTGCATCAGGCCCTCTTCAATGATTTAAACAAACAATGGACGGAGTCACCTAGTGCAG”, the binding signal is reported as 52300 fluorescence intensity (a.u.). With “CATGGTAGAAAATTAGATTATGGTGCATTTGCTGCAAATGCGGAGTCACCTAGTGCAG” the binding signal was 3860 fluorescence intensity (a.u.). For “GAATGAATTGAAACAGACAATGCACACGCTTAGTCCATGACGGAGTCACCTAGTGCAG”, the binding signal was 28800 fluorescence intensity (a.u.). With “ATTATAGGTCCAGCTAAGTTGGCCCTGGTATATATATTGGCGGAGTCACCTAGTGCAG” the binding signal was 3980 fluorescence intensity (a.u.). For “TTGATGGCGATCTGCGAGGCCGTGCGGGTCACGGAGCGCGCGGAGTCACCTAGTGCAG”, the binding signal was 30900 fluorescence intensity (a.u.). With “GAAATCTGAACAACCAAGTTACTACTGTACTTATGTTAGTCGGAGTCACCTAGTGCAG” the binding signal was 20700 fluorescence intensity (a.u.). In the case of “CGCCATGTGTCAACTGGCATGGCCGTGCGCTGGCACACACCGGAGTCACCTAGTGCAG”, the binding signal is reported as 5160 fluorescence intensity (a.u.). For “CACGTGGGACGAAAACTAGGTCAACATCGCCACGTCAGCGCGGAGTCACCTAGTGCAG”, the binding signal was 45900 fluorescence intensity (a.u.). “TGTATAATACATGCCCACGCATTCGCGCGGGCTACCCTCCCGGAGTCACCTAGTGCAG” was tested, and the binding signal was 3530 fluorescence intensity (a.u.). With “CGCTCATGAAGCTCCTTCCCTACGCGCGCTCGCCGAATCGCGGAGTCACCTAGTGCAG” the binding signal was 44000 fluorescence intensity (a.u.). With “CGGGCGACGCCGGTGCTGGCGCCAGCGTGGGGCCGCGACGCGGAGTCACCTAGTGCAG” the binding signal was 4780 fluorescence intensity (a.u.). “GGGCCCCACAACCACCCCATAAATAAAGCAACACAACAACCGGAGTCACCTAGTGCAG” was tested, and the binding signal was 53000 fluorescence intensity (a.u.). With “GTCTTCACAAATCCGATGACGCCACGTCATCTATCCGGCCCGGAGTCACCTAGTGCAG” the binding signal was 46400 fluorescence intensity (a.u.). In the case of “TTGTGATGTCCACGTATTCAGGATTAGACCACAGGCCCGGCGGAGTCACCTAGTGCAG”, the binding signal is reported as 8170 fluorescence intensity (a.u.). In the case of “TATAAAATTTCGCAATAACGACGAAAGTATTAAACGGACACGGAGTCACCTAGTGCAG”, the binding signal is reported as 56200 fluorescence intensity (a.u.). With “AGGTTGGTGATTCAGAGATGTCGAGACGTGTGTTCTTTTGCGGAGTCACCTAGTGCAG” the binding signal was 4270 fluorescence intensity (a.u.). With “ATTCCATATTTCCATTCCACACGTCTTGAGAGCTAATCTTCGGAGTCACCTAGTGCAG” the binding signal was 3400 fluorescence intensity (a.u.). With “AATTGATTTCTCTATAGACAAATAGGGAATGCCAGATTGACGGAGTCACCTAGTGCAG” the binding signal was 20100 fluorescence intensity (a.u.). “GGCTTCGCCGACGGTGGCTCGGGCGACGGCGATGCTGGGGCGGAGTCACCTAGTGCAG” was tested, and the binding signal was 58600 fluorescence intensity (a.u.). For “ATTTAACTGCATAGAAGTGTATAAGTAAAATAATTTATTCCGGAGTCACCTAGTGCAG”, the binding signal was 4320 fluorescence intensity (a.u.). In the case of “CCTAACCGCCCAGCAGAGGCAAAGTGTGGTCGAAACCTAGCGGAGTCACCTAGTGCAG”, the binding signal is reported as 49500 fluorescence intensity (a.u.). “TAATTCCAAGCTTGTTTCACCGACCTGCCAAACTCGATTGCGGAGTCACCTAGTGCAG” was tested, and the binding signal was 3270 fluorescence intensity (a.u.). For “TACTTATGTAAAAGGATTGATTTAAGAGAATGGTCCAAACCGGAGTCACCTAGTGCAG”, the binding signal was 44100 fluorescence intensity (a.u.).
